Data taken from ChEMBL document CHEMBL1961873, “Compounds: GSK PKIS; Assays: Nanosyn kinase panel” (2012).

Experiments:
[1] = target: Sphingosine kinase 1 (Homo sapiens) (UniProt Q9NYA1); conditions: at 1 µM;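 also: mean SPHK1 inhibition value reported from the GSK PKIS kinase panel screen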
[2] = target: T1, Sphingosine kinase 2 (Homo sapiens) (UniProt Q9NRA0); conditions: at 0.1 µM
T1 sequence (whole entry): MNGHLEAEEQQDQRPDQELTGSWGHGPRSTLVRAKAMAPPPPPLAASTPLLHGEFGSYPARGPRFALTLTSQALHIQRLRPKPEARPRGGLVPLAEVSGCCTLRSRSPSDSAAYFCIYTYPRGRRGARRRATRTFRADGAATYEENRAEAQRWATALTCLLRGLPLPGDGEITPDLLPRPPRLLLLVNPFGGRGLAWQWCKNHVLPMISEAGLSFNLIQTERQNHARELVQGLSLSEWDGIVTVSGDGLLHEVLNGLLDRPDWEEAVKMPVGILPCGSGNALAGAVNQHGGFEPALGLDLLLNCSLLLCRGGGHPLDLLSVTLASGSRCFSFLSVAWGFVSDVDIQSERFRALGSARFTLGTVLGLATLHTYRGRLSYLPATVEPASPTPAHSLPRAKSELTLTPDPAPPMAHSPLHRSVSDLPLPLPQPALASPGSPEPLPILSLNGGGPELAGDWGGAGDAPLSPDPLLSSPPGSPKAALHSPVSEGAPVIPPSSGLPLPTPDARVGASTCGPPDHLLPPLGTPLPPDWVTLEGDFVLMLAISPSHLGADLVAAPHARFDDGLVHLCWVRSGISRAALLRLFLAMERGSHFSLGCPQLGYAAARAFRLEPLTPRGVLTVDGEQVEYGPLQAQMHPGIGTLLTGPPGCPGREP

[3] = target: T1, Sphingosine kinase 2 (Homo sapiens); conditions: at 1 µM
[4] = target: Casein kinase II subunit alpha (Homo sapiens) (UniProt P68400); conditions: at 0.1 µM
Chain of Casein kinase II subunit alpha (Homo sapiens) (P68400 whole entry, looked up): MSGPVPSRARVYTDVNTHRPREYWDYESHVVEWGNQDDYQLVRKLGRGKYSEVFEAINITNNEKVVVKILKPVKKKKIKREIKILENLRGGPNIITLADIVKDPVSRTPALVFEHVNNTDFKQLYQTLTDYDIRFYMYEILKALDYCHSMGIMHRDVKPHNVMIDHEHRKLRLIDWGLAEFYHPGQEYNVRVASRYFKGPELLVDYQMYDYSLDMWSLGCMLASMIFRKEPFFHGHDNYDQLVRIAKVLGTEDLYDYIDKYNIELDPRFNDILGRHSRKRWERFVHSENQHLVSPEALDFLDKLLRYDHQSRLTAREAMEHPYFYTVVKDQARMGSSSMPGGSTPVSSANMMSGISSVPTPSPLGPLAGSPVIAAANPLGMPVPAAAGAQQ

[5] = target: Casein kinase II subunit alpha (Homo sapiens) (UniProt P68400); conditions: at 1 µM
[6] = target: T2, Inhibitor of nuclear factor kappa-B kinase subunit alpha (Homo sapiens) (UniProt O15111); conditions: at 0.1 µM
T2 sequence (whole entry): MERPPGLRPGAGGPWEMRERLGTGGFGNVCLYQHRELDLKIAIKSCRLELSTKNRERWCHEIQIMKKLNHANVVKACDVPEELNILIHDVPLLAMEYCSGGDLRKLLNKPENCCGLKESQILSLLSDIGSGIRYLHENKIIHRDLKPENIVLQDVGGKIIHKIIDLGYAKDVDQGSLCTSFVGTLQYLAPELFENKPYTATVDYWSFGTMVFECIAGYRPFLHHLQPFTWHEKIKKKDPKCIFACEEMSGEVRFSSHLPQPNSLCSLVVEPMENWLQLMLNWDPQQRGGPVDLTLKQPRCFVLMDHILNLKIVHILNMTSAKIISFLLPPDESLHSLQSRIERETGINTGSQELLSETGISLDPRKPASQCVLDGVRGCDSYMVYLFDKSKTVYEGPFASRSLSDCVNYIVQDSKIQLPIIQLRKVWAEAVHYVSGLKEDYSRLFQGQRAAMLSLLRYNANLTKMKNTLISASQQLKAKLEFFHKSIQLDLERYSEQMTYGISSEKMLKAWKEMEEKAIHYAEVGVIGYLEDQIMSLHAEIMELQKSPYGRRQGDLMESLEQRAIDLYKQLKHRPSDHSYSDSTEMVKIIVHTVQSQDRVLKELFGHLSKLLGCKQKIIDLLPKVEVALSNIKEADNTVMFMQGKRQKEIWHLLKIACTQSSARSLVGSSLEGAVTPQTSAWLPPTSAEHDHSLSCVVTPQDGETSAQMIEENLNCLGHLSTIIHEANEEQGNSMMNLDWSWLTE

[7] = target: T2, Inhibitor of nuclear factor kappa-B kinase subunit alpha (Homo sapiens); conditions: at 1 µM
[8] = target: T3, Inhibitor of nuclear factor kappa-B kinase subunit beta (Homo sapiens) (UniProt O14920); conditions: at 0.1 µM
T3 sequence (whole entry): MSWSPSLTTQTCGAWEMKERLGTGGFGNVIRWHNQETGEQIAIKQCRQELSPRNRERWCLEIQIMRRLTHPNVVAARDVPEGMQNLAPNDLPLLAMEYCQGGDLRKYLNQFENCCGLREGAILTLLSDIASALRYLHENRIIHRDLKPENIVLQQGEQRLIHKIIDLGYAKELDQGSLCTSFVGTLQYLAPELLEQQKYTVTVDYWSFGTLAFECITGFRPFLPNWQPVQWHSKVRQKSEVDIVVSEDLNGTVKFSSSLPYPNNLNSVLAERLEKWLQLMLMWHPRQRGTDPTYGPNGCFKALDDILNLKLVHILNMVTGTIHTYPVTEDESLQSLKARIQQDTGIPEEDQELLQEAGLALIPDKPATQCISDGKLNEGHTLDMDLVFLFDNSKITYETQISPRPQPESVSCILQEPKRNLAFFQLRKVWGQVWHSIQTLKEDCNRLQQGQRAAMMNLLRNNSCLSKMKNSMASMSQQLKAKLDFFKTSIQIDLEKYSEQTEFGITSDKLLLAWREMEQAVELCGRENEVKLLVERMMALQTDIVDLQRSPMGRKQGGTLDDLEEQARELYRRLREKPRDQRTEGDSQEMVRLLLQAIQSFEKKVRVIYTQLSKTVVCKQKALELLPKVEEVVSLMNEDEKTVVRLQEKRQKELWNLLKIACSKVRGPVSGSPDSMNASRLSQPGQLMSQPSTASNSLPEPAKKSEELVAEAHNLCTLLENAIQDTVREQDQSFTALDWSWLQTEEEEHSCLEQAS

[9] = target: T3, Inhibitor of nuclear factor kappa-B kinase subunit beta (Homo sapiens); conditions: at 1 µM
[10] = target: T4, Inhibitor of nuclear factor kappa-B kinase subunit epsilon (Homo sapiens) (UniProt Q14164); conditions: at 0.1 µM
T4 sequence (whole entry): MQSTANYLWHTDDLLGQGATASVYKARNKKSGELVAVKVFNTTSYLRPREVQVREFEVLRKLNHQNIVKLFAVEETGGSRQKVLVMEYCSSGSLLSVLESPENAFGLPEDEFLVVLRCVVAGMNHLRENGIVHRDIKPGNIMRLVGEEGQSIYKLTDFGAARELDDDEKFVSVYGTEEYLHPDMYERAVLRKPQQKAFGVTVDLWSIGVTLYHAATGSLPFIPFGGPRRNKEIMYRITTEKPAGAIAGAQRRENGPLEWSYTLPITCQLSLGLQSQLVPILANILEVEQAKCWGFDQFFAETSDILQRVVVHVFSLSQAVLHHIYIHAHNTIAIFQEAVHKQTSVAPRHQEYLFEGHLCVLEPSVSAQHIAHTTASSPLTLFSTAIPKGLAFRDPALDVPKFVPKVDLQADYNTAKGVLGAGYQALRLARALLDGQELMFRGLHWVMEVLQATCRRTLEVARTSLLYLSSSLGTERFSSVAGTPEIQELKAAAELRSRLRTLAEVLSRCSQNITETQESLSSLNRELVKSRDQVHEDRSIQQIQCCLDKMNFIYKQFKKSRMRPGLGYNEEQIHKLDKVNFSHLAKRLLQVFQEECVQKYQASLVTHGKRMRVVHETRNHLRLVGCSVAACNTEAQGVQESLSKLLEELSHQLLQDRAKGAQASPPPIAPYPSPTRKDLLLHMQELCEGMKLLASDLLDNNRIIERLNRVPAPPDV

[11] = target: T4, Inhibitor of nuclear factor kappa-B kinase subunit epsilon (Homo sapiens); conditions: at 1 µM
[12] = target: T5, Serine/threonine-protein kinase Nek1 (Homo sapiens) (UniProt Q96PY6); conditions: at 0.1 µM
T5 sequence (whole entry): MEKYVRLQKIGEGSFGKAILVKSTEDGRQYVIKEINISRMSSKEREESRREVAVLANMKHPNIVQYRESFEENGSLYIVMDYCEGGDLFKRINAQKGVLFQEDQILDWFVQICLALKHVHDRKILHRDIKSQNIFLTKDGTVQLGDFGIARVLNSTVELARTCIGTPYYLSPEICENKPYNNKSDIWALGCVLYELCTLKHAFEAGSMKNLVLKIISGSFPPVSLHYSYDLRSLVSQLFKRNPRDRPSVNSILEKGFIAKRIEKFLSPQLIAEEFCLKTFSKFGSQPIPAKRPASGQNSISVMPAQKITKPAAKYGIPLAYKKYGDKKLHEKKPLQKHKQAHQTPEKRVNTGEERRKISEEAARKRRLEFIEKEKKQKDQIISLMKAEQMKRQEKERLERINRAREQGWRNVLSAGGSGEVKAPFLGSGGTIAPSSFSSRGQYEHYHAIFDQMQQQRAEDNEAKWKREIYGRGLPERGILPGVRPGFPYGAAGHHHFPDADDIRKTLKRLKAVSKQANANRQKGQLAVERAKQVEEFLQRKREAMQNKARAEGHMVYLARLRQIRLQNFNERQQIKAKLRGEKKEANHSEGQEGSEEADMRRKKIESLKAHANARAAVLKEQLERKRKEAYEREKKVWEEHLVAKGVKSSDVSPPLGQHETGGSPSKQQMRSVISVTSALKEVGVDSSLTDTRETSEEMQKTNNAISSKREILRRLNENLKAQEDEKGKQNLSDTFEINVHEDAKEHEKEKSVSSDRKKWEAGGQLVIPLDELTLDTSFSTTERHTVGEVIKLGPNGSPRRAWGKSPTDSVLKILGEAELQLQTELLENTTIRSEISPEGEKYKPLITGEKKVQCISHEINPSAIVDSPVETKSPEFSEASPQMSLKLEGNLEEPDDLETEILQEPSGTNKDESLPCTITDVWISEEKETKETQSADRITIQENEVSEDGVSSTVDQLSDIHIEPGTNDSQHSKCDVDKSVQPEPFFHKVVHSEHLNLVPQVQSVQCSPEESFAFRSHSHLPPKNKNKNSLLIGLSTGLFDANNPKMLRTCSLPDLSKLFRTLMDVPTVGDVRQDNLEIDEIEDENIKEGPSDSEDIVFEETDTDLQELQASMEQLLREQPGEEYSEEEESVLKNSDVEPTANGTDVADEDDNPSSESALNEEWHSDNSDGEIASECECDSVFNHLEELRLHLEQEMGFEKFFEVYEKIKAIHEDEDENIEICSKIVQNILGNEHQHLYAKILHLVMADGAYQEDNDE

[13] = target: T5, Serine/threonine-protein kinase Nek1 (Homo sapiens); conditions: at 1 µM
[14] = target: T6, Serine/threonine-protein kinase Nek2 (Homo sapiens) (UniProt P51955); conditions: at 0.1 µM
T6 sequence (whole entry): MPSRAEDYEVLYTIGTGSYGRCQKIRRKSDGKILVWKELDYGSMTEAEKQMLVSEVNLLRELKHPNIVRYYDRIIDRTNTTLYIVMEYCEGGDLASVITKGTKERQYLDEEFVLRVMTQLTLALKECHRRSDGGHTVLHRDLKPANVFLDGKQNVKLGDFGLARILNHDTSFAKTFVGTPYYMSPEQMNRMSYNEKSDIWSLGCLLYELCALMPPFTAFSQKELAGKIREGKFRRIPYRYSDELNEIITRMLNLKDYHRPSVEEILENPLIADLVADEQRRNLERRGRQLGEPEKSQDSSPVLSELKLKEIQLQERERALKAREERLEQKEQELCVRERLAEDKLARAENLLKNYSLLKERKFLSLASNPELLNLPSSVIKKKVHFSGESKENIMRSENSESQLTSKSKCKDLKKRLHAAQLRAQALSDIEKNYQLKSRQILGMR

[15] = target: T6, Serine/threonine-protein kinase Nek2 (Homo sapiens); conditions: at 1 µM
[16] = target: Serine/threonine-protein kinase Nek6 (Homo sapiens) (UniProt Q9HC98); conditions: at 0.1 µM
Chain of Serine/threonine-protein kinase Nek6 (Homo sapiens) (Q9HC98 whole entry): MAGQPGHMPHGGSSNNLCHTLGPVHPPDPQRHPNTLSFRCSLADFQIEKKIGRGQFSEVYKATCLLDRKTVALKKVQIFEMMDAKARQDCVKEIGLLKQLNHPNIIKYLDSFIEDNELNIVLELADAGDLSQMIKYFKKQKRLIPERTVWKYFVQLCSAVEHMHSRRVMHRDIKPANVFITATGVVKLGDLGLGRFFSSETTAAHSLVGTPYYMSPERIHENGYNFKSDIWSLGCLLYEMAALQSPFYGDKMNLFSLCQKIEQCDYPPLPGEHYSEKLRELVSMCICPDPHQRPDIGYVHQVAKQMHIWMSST

[17] = target: Serine/threonine-protein kinase Nek6 (Homo sapiens) (UniProt Q9HC98); conditions: at 1 µM
[18] = target: Serine/threonine-protein kinase Nek7 (Homo sapiens) (UniProt Q8TDX7); conditions: at 0.1 µM
Chain of Serine/threonine-protein kinase Nek7 (Homo sapiens) (Q8TDX7 whole entry, looked up): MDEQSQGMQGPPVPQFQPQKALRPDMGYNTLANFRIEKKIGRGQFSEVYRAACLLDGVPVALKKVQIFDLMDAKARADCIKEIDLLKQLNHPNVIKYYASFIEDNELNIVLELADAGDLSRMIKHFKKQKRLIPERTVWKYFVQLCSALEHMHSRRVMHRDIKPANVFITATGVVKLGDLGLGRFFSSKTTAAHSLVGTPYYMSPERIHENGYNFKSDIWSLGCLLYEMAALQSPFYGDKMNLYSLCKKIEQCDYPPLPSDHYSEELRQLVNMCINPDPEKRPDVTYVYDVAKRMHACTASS

[19] = target: Serine/threonine-protein kinase Nek7 (Homo sapiens) (UniProt Q8TDX7); conditions: at 1 µM
[20] = target: T7, Serine/threonine-protein kinase Nek9 (Homo sapiens) (UniProt Q8TD19); conditions: at 0.1 µM;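 also: reported value is the mean percent inhibition of NEK9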
T7 sequence (whole entry): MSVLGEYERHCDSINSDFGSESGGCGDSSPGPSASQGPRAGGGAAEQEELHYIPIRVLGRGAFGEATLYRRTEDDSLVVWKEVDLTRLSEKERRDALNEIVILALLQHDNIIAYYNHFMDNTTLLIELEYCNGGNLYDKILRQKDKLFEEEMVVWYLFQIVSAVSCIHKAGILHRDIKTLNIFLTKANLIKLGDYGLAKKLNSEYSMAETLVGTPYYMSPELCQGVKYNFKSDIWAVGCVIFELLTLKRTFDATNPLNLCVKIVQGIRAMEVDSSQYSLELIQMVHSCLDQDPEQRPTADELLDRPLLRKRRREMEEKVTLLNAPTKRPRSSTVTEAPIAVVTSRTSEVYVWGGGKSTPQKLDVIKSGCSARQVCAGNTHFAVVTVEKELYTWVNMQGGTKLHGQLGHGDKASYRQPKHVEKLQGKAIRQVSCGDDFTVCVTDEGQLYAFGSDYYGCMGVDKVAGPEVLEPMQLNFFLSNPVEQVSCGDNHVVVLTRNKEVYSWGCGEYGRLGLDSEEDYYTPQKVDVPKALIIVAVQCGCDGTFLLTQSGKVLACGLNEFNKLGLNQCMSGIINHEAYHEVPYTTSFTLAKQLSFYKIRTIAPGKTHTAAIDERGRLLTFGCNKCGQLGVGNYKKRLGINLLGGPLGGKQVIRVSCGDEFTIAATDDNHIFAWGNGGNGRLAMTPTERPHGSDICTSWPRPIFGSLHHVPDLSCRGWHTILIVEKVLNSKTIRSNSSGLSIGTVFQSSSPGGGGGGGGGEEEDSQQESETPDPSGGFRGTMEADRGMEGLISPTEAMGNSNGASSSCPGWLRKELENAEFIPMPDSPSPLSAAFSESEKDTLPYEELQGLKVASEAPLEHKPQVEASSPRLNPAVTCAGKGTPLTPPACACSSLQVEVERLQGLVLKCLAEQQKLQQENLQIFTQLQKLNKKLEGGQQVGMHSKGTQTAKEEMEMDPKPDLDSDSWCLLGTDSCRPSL

Chain of Sphingosine kinase 1 (Homo sapiens) (Q9NYA1 whole entry): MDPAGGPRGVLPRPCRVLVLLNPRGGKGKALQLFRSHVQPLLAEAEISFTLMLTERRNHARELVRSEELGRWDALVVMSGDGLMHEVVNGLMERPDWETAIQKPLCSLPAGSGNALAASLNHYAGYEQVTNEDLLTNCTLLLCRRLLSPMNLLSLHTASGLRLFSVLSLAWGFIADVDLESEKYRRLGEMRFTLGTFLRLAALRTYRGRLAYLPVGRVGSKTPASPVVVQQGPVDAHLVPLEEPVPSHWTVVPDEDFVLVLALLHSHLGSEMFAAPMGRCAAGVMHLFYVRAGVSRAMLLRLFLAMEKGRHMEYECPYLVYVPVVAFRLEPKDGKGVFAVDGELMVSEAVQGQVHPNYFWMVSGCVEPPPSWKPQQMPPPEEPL

SMILES	inhibition [1] [%]	inhibition [2] [%]	inhibition [3] [%]	inhibition [4] [%]	inhibition [5] [%]	inhibition [6] [%]	inhibition [7] [%]	inhibition [8] [%]	inhibition [9] [%]	inhibition [10] [%]	inhibition [11] [%]	inhibition [12] [%]	inhibition [13] [%]	inhibition [14] [%]	inhibition [15] [%]	inhibition [16] [%]	inhibition [17] [%]	inhibition [18] [%]	inhibition [19] [%]	inhibition [20] [%]
CN(c1ccc(NC(=O)NCCN2CCOCC2)cc1)c1ccnc(Nc2ccc(CS(C)(=O)=O)cc2)n1	7.75	0.36	0.38	5.71	11.9	10.9	8	3.48	3.83	3.55	95.2	2.09	4.64	2.52	1.94	3.82	3.91	3.06	3.17	5.2
NC(=O)c1ccc2c(-c3ccnc(NCCCO)n3)c(-c3ccc(F)cc3)nn2c1	-1.09	0.78	-0.19	3.49	3.53	8.35	4.86	7.11	2.1	4.91	3.59	2.6	3.93	5.07	6.59	1.23	-0.99	6.38	4.14	5.71
COc1ccccc1-c1cc(/C=C2\C(=O)Nc3ncc(Br)cc32)cc(Br)c1O	-2.44	2.31	0.1	1.59	3.83	0.19	0.71	5.58	-0.48	10.9	12.5	2.67	0.39	6.8	6.16	3.44	0.04	6.5	3.62	3.73
